Of roughly 8,800 targets only a part is listed; those with a hit were picked by preference. About 0.5% of all pairs of compound and target were hits. A number with no mark means an inactive call.
What was measured:
Experiment in all cases: log2 fold change, soluble protein after heating vs DMSO (PISA); higher = thermal stabilisation; K562 lysate, 10 uM; active = over 0.2 and 3.5 SD of the protein, either way, in both replicates (recomputed)
vemurafenib = compound: CCCS(=O)(=O)Nc1ccc(F)c(C(=O)c2c[nH]c3ncc(-c4ccc(Cl)cc4)cc23)c1F [vemurafenib]
In short: (§1)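 Quantification was by TMTpro 16plex LC-MS/MS with equalised channel sums, applied to the supernatant after 21,000xg for 90 min. Samples were crude K562 extract at 1 mg/mL protein in PBS pH 7.4 with 1 mM MgCl2, treated with 10 μM compound for 30 min, heated for 3 min across 48°C-58°C, pooled and brought to 0.5% NP-40 at 4°C. Values are log-two fold changes in thermal stability relative to solvent controls, from duplicates.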

[1] = compound: CCCS(=O)(=O)Nc1ccc(F)c(C(=O)c2c[nH]c3ncc(Cl)cc23)c1F
In short: as §1

barasertib = compound: CCN(CCCOc1ccc2c(Nc3cc(CC(=O)Nc4cccc(F)c4)[nH]n3)ncnc2c1)CCOP(=O)(O)O [barasertib]
In short: as §1

[2] = compound: CC[C@@H]1C(=O)N(C)c2cnc(Nc3ccc(C(=O)NC4CCN(C)CC4)cc3OC)nc2N1C1CCCC1
In short: as §1

volasertib = compound: CC[C@@H]1C(=O)N(C)c2cnc(Nc3ccc(C(=O)N[C@H]4CC[C@H](N5CCN(CC6CC6)CC5)CC4)cc3OC)nc2N1C(C)C [volasertib]
In short: as §1

[3] = compound: CCn1c(C(=O)N(C2CC2)C2CC2)cc2c3c(ncn3C)c(Nc3cc(C)n(C)n3)nc21
In short: as §1

[4] = compound: CCn1cc(-c2ccnc3[nH]c(-c4cccc(CN(C)C)c4)cc23)c(-c2ccc(NC(=O)N(C)C)cc2)n1
In short: as §1

[5] = compound: CN1CCC(CNc2ccc3ncc(-c4cccc(OC(F)(F)F)c4)n3n2)CC1
In short: as §1

saracatinib = compound: CN1CCN(CCOc2cc(OC3CCOCC3)c3c(Nc4c(Cl)ccc5c4OCO5)ncnc3c2)CC1 [saracatinib]
In short: as §1

sotrastaurin = compound: CN1CCN(c2nc(C3=C(c4c[nH]c5ccccc45)C(=O)NC3=O)c3ccccc3n2)CC1 [sotrastaurin]
In short: as §1

alvocidib = compound: CN1CC[C@H](c2c(O)cc(O)c3c(=O)cc(-c4ccccc4Cl)oc23)[C@H](O)C1 [alvocidib]
In short: as §1

Tubastatin A = compound: CN1CCc2c(c3ccccc3n2Cc2ccc(C(=O)NO)cc2)C1 [Tubastatin A]
In short: as §1

[6] = compound: CNC(=O)C1=CC=CC=C1NC2=NC(=NC=C2Cl)NC3=C(C=C(C=C3)N4CCOCC4)OC
In short: as §1

defactinib = compound: CNC(=O)c1ccc(Nc2ncc(C(F)(F)F)c(NCc3nccnc3N(C)S(C)(=O)=O)n2)cc1 [defactinib]
In short: as §1

[7] = compound: CNc1nc(-c2ccc3c(N)n[nH]c3c2)cc(N2C[C@@H](C(=O)NC3CCCCC3)CC[C@H]2C)n1
In short: as §1

encorafenib = compound: COC(=O)N[C@@H](C)CNc1nccc(-c2cn(C(C)C)nc2-c2cc(Cl)cc(NS(C)(=O)=O)c2F)n1 [encorafenib]
In short: as §1

[8] = compound: COC(=O)[C@H](CCSC)NC(=O)C1=C(C=C(C=C1)NC[C@H](CS)N)C2=CC=CC=C2
In short: as §1

alisertib = compound: COc1cc(Nc2ncc3c(n2)-c2ccc(Cl)cc2C(c2c(F)cccc2OC)=NC3)ccc1C(=O)O [alisertib]
In short: as §1

[9] = compound: COc1cc2nc(-c3cc(F)ccc3O)nc(N[C@@H]3CNC[C@H]3C(C)(C)O)c2cc1OC
In short: as §1

gefitinib = compound: COc1cc2ncnc(Nc3ccc(F)c(Cl)c3)c2cc1OCCCN1CCOCC1 [gefitinib]
In short: as §1

Chain of UniProt Q9UQE7 (Q9UQE7 whole entry, looked up): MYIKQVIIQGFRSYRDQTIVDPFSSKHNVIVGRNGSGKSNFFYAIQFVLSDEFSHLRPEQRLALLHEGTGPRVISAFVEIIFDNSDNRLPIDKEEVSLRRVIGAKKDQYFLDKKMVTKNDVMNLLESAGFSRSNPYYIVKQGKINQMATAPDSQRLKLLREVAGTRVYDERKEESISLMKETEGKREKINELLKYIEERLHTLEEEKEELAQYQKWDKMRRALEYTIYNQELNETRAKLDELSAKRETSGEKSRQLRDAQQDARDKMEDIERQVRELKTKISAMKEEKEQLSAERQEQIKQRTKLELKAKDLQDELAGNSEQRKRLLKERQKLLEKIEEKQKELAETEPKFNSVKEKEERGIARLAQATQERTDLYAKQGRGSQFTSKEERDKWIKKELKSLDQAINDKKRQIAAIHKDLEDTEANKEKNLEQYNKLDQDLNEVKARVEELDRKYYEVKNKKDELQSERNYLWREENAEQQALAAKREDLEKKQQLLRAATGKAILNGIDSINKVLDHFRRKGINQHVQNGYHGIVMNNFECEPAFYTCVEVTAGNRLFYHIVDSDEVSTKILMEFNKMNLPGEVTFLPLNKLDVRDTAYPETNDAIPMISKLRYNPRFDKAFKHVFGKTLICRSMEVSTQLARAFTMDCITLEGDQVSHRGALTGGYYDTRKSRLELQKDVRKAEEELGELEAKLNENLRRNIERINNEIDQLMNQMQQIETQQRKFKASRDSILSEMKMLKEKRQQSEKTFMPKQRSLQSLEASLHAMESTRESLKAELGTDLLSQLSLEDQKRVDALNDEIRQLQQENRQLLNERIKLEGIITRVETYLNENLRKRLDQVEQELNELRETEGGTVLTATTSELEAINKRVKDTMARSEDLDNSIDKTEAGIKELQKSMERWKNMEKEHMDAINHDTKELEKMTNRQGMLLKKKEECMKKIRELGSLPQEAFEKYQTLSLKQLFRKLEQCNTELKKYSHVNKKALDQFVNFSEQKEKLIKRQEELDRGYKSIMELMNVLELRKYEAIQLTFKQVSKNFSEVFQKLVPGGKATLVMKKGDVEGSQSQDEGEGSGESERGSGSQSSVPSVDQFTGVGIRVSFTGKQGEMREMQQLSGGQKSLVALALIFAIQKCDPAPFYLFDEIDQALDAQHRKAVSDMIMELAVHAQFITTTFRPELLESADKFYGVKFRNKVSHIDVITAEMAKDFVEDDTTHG
Chain of UniProt P51532 (P51532 whole entry, looked up): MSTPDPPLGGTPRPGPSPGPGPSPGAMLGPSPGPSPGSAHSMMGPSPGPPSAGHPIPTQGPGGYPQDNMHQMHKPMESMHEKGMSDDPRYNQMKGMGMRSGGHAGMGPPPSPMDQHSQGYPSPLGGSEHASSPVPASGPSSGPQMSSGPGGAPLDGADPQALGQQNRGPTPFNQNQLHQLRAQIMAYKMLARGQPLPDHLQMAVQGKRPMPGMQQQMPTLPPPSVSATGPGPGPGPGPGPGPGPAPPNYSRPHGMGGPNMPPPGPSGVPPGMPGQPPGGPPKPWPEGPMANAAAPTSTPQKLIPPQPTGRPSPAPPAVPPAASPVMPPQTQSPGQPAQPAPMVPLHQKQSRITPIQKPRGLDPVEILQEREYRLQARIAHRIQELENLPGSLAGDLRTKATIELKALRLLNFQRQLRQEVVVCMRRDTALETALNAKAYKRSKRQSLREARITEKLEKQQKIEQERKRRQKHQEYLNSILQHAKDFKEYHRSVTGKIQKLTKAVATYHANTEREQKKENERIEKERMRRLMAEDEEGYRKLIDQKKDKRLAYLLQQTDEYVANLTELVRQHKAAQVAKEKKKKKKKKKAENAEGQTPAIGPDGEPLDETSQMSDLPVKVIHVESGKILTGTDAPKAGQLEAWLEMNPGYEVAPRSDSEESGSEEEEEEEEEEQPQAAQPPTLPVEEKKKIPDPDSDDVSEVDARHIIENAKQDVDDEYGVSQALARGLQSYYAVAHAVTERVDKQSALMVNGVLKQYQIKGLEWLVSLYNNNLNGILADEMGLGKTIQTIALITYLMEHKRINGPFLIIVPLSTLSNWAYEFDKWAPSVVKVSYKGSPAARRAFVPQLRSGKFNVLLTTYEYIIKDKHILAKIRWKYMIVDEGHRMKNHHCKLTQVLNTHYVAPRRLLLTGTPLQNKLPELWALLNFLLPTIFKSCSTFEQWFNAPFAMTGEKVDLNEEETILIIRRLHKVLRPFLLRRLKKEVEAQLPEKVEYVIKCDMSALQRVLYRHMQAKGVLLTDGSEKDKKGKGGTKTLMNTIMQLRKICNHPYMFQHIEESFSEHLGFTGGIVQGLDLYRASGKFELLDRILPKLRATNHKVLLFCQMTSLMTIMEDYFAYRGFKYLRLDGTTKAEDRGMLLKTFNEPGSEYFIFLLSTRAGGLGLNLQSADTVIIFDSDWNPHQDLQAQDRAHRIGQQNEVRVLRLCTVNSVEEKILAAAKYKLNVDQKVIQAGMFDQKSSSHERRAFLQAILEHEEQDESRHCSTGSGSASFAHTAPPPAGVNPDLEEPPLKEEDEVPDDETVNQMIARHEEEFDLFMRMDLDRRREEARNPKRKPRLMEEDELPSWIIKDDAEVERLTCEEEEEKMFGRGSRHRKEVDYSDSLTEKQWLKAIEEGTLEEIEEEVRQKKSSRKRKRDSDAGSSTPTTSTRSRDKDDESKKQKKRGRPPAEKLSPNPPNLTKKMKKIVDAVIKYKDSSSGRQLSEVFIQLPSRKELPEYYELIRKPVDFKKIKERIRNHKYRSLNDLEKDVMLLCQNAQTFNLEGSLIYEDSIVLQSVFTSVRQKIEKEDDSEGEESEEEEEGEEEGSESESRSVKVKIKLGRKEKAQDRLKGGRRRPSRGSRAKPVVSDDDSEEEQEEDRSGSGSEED
Chain of UniProt Q99963 (Q99963 whole entry, looked up): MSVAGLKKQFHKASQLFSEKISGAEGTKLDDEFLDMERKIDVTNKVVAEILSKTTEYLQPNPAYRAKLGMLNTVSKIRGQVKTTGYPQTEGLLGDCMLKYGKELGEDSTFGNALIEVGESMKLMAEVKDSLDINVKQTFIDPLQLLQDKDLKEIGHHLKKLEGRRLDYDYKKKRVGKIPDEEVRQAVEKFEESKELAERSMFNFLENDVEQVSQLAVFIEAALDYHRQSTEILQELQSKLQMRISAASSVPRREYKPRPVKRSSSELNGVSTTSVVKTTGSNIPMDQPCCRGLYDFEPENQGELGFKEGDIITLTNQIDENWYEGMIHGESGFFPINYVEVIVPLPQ
Chain of UniProt Q13043 (Q13043 whole entry, looked up): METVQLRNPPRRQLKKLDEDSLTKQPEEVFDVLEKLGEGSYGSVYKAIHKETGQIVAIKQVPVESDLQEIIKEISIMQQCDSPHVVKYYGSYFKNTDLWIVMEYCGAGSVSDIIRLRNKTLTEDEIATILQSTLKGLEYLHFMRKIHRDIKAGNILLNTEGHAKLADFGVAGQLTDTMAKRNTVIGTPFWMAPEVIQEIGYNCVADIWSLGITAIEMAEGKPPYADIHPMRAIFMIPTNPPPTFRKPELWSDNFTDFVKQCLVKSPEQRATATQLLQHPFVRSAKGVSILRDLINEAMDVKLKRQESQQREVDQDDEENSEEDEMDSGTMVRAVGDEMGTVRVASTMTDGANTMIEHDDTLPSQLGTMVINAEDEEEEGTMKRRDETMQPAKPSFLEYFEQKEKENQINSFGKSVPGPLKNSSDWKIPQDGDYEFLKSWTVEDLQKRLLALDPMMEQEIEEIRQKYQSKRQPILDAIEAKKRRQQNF
Chain of UniProt P62306 (P62306 whole entry, looked up): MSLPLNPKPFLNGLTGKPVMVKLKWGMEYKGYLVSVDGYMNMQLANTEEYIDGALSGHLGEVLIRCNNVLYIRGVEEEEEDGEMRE
Chain of UniProt P53814 (P53814 whole entry, looked up): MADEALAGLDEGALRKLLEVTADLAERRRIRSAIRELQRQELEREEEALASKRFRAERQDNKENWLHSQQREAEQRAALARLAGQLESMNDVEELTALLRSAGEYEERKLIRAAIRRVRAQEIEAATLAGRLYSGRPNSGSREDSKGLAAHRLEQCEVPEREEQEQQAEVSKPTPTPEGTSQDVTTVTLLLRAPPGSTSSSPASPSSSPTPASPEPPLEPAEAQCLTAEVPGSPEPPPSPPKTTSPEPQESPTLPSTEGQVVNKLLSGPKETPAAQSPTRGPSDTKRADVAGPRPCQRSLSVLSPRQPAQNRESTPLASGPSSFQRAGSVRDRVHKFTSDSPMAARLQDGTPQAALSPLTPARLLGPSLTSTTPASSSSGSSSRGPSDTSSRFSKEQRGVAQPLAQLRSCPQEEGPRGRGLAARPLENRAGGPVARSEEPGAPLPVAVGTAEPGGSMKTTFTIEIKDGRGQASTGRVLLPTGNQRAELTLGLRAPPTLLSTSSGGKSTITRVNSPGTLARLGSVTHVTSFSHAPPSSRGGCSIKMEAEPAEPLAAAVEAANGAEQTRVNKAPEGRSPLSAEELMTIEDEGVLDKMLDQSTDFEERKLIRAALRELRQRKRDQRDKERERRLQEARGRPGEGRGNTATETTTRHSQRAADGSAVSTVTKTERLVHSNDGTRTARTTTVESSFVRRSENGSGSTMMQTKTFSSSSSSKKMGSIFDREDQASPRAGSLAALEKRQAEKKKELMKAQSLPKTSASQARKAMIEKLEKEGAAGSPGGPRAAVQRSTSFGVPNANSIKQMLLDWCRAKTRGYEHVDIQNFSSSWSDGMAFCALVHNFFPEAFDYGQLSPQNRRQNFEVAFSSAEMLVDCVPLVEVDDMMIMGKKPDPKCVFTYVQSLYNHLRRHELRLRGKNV
Chain of UniProt Q9UNE7 (Q9UNE7 whole entry, looked up): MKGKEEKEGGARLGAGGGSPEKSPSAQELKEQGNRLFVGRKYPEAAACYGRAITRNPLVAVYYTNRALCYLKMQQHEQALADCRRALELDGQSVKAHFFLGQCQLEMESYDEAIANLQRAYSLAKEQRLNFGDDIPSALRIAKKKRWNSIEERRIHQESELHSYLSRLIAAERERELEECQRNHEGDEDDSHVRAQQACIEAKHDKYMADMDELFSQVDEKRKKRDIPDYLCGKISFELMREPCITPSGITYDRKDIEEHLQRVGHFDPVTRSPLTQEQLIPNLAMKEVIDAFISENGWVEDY

Target	log2 fold change (vemurafenib)	log2 fold change [1]	log2 fold change (barasertib)	log2 fold change [2]	log2 fold change (volasertib)	log2 fold change [3]	log2 fold change [4]	log2 fold change [5]	log2 fold change (saracatinib)	log2 fold change (sotrastaurin)	log2 fold change (alvocidib)	log2 fold change (Tubastatin A)	log2 fold change [6]	log2 fold change (defactinib)	log2 fold change [7]	log2 fold change (encorafenib)	log2 fold change [8]	log2 fold change (alisertib)	log2 fold change [9]	log2 fold change (gefitinib)
STUB1 (UniProt Q9UNE7)	0.01	0.02	-0.007	-0.072	-0.051	0.018	-0.015	-0.03	0.006	0.004	-0.012	-0.193	0.003	-0.029	0.026	-0.025	0.135	0.003	0.007	-0.003
SMTN isoform 6 (UniProt P53814)	0.021	0.061	0.018	-0.007	-0.078	-0.026	-0.036	-0.006	0.013	-0.051	-0.04	-0.019	0.071	-0.103	-0.013	-0.002	-0.085	0.055	-0.005	0.005
SMAD9 (UniProt O15198)	-0.045	-0.003	0.032	-0.011	0.024	0.111	0.021	0.048	0.08	0.007	0.008	-0.075	0.089	-0.081	0.011	0.014	-0.014	0.052	0.047	-0.028
SVIP (UniProt Q8NHG7)	-0.014	0.014	0.051	0.079	0.095	-0.11	0.033	0.005	0	-0.086	-0.014	0.028	-0.017	0.025	0.098	-0.042	-0.055	0.05	-0.039	-0.099
SMC3 (UniProt Q9UQE7)	-0.018	0.004	-0.004	0.008	-0.013	0.003	0.041	-0.018	-0.011	-0.016	-0.009	0.006	0.003	0.002	-0.036	-0.007	0.002	0.005	-0.013	-0.005
SLC19A1 (UniProt P41440)	0.028	-0.005	0.059	0.014	0.047	-0.036	-0.203	0.165	0.019	0.025	-0.106	0.047	0.025	0.01	0.037	0.011	-0.018	-0.005	0.039	0.026
STK39 (UniProt Q9UEW8)	0.002	0.01	0.012	-0.046	-0.048	0.001	-0.013	-0.027	-0.002	0.02	0.011	-0.128	-0.015	0	-0.026	-0.021	0.164	-0.055	0.02	0.028
STK4 (UniProt Q13043)	0.058	0.047	0.029	0.002	-0.046	0.023	-0.019	0.168	0.029	0.199	0.011	-0.095	0.365	0.231	0	-0.073	-0.055	0.051	0.257	0.002
SMARCA4 (UniProt P51532)	0.011	0.006	0.038	-0.058	-0.024	0.02	-0.044	-0.024	0.011	0.034	0.004	-0.078	-0.007	0.002	-0.003	0.021	0.056	0.019	-0.002	-0.001
SH3GL3 isoform 3 (UniProt Q99963)	0.08	0.012	0.063	-0.032	-0.049	-0.051	-0.761 (active)	0.33	-0.008	0.035	-0.263	-0.14	0.024	-0.063	0.15	0.072	-0.041	-0.076	0.09	0.041
TADA3 (UniProt O75528)	-0.007	0.004	0.002	0.008	-0.006	-0.022	-0.122	0.006	-0.017	-0.012	0.001	-0.04	0.044	-0.007	0.06	0.029	-0.024	0	0.001	0.03
SKA3 (UniProt Q8IX90)	0.047	0.011	-0.062	0.016	0.007	-0.018	-0.027	0.023	0.017	0.028	-0.035	-0.056	0.03	0.035	0.04	0.023	-0.051	0.039	-0.012	0.063
SNRPF (UniProt P62306)	0.023	0.002	0.045	0.067	0.032	-0.051	-0.35 (active)	0.24	-0.044	0.042	-0.119	-0.028	-0.02	0.014	-0.034	0.021	0.014	-0.03	0.022	0.084
SULT1A1 (UniProt P50225)	0.014	0.004	-0.017	0.032	-0.046	-0.016	0.014	-0.009	0.037	-0.009	0.031	-0.043	0.018	-0.11	0.06	0.026	0.017	0.036	-0.005	-0.011
SMN1 (UniProt Q16637)	0.031	0.075	-0.056	-0.026	0	-0.037	-0.073	-0.031	0.053	-0.039	-0.05	-0.173	0.017	-0.023	-0.01	0.03	0.149	0.062	-0.024	-0.064

Source: the supplement of paper PMC10849652
